Sampled rows, rich in hits. Any-hit rate of the full collection: about 1.8%.
ARNT-TACC3 inh – disruptors of human ARNT/TACC3 interaction. Q9Y6A5. AlphaScreen His-ARNT PAS-B/GST-TACC3 binding, luminescence; TACC3 fragment carries E629A point mutation. inhibition, % at 9.99 µM. 390,000 compounds, 0.66% hits;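 active means mean inhibition of replicates at least 50% and at least half of replicates each reaching 50%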;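 further: 0% = complete ARNT plus TACC3 wells and 100% = ARNT alone without TACC3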
ABCB6 inh MLPCN – human ABCB6 transporter inhibition; Q9NP58; K562-ABCB6 porphyrin accumulation, flow cytometry, 1 h; stronger effect = lower value; fluorescence ratio to DMSO, % at 10 µM; 360,000 compounds, 0.19% hits; AID 602162;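 active means fluorescence ratio to DMSO below 75%, the collection mean minus 3 SD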;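 further: signal is porphyrin accumulated inside mitochondria; 100% equals median channel fluorescence of DMSO control wells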
iPSC survival up – hiPSC single-cell survival enhancement | ATPlite luminescence; 100% = ROCK inhibitor wells, 0% = DMSO | 360,000 compounds, 0.044% hits | survival enhancement, % at 20 µM; in the data active means survival enhancement above about 18%;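 further: cells exposed to compounds for 16 hours before the ATP read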
GSIS activator – primary screen for activators of insulin secretion dependent on glucose, INS-1E cells, GLuc reporter luminescence. activation, % at 16.6 µM. 370,000 compounds, 0.61% hits. INS-1E GLuc reporter insulin secretion, 2-3 h;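 active means lowest replicate activation of at least 40%, so every replicate reaches that level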;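 further: 0% = median of neutral control wells and 100% = median of IBMX positive control wells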
CendR NRP1 mod – NRP-1/CendR interaction modulation | 360,000 compounds, 0.85% hits | FAM-RPARPAR peptide binding to NRP-1, fluorescence polarization | O14786 | inhibition, % at 25 µM | AID 602438;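 active means inhibition or corrected inhibition above about 18%, plus a signal ratio from 0.5 to 1.5, limit read from the data, passing the limit was not always enough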
* = called active by the depositor; · = no result given.

SMILES | ARNT-TACC3 inh | ABCB6 inh MLPCN | iPSC survival up | GSIS activator | CendR NRP1 mod
COc1ccccc1-c1cnc2c(c1)C(=O)N([C@@H](C)CO)C[C@@H](C)[C@@H](CN(C)C(=O)c1ccncc1)O2 | -7 | · | · | 6 | ·
COc1ccc(C2=Nn3c(nnc3-c3ccccc3OC)SC2)cc1OC1CCOC1 (centres undefined) | 47* | 102 | -1 | 56* | 15
CCCNC(=O)[C@@H]1[C@@H](CO)[C@@H]2Cn3c(ccc(-c4cccc(F)c4)c3=O)[C@H]1N2C(C)=O | 0 | · | · | 4 | ·
CCOc1ccc(/C=C2/Sc3ccc(C(=O)NCC4CCCO4)cc3N(C)C2=O)cc1OC (centres undefined) | 7 | 92 | 1 | 40* | 27*
N#C[C@H]1[C@@H](c2ccc(C#CC3CCCC3)cc2)[C@@H](CO)N1C(=O)c1cccc(F)c1 | · | · | · | 4 | ·
CCOC(=O)N(C)C[C@H]1OCc2ccccc2-c2ccccc2C(=O)N([C@H](C)CO)C[C@H]1C | · | · | · | 4 | ·
COc1cc2nc(-c3cccs3)oc(=O)c2cc1OC | 4 | 90 | -2 | 4 | 27*
CC(C)C1(C2CCCC2)NC(=O)NC1=O (centres undefined) | -5 | 108 | 2 | 26 | 2
O=C(/C=C/CCc1ccc2c(c1)OCO2)N1CCCCC1 | -3 | 97 | -2 | 13 | 23*
CC#CCN(Cc1ccco1)C(=O)C1CCC(=O)N(Cc2ccccc2F)C1 (centres undefined) | -2 | 95 | 0 | -6 | 23*
O=C(Cn1nnc(-c2ccccc2)n1)N=Nc1c(O)[nH]c2ccccc12 | -29 | 95 | 3 | 93* | 7
CCOC(=O)C(CC)(CC)C(=O)/C=C/c1ccc(Br)cc1 | 4 | 103 | -5 | 65* | 3
C[C@H](CO)N1C[C@H](C)[C@@H](CN(C)S(=O)(=O)c2ccccc2)Oc2ccc(NC(=O)Cc3ccccc3)cc2C1=O | -13 | 96 | -1 | 3 | 24*
Cc1nc(S/C(=C/c2ccc(-c3ccc(Cl)cc3)o2)C(=O)O)n[nH]1 | · | 114 | -1 | · | 36*
Cc1ccc(-c2nnn(CC(=O)N3CCN(c4nc5ccccc5s4)CC3)n2)cc1 | -3 | 94 | -2 | 211* | 2
O=C(N/N=C/c1ccc(O)c(O)c1O)/C(=C/c1ccc([N+](=O)[O-])cc1)NC(=O)c1ccccc1 | 64* | 97 | 3 | · | -2
COc1ccc(C(=O)NCCNC(=O)c2cnccn2)cc1OC | 7 | 107 | 0 | -2 | 5
CCCNC(=O)N1C[C@H](C)[C@@H](OC)CN(C)C(=O)c2ccc(NC(=O)CCC)cc2OC[C@H]1C | 10 | · | · | 7 | ·
Cc1ccc(CN2CC(=O)N3[C@H](C2)[C@@H](c2ccc(Br)cc2)[C@@H]3CO)cc1 | · | · | · | 4 | ·
Cc1ccc(NC(=O)CCC(=O)NNC(=O)COc2ccccc2)c(C)c1 | 6 | 98 | -1 | · | -9
O=C(c1ccco1)N1N=C(C2CCCCC2)CC1(O)C(F)(F)F (centres undefined) | -4 | 100 | -1 | 52* | -8
CCc1ccc(/C=C2\SC(=S)N(CCCC(=O)Nc3nccs3)C2=O)cc1 | -6 | 98 | -2 | 121* | 20
NCCCC[C@H]1CNC(=O)C(=O)N1CC1CCCCC1 | -5 | 94 | -1 | 32 | 18*
COc1ccc(CCNC(=O)COC(=O)c2ccco2)cc1OC | -2 | 100 | 0 | · | 0
C/C(=N\NC(=O)c1ccccc1)c1c(C)[nH]n(-c2ccccc2)c1=O | 42* | 97 | 1 | · | 6
SMILES | ARNT-TACC3 inh | ABCB6 inh MLPCN | iPSC survival up | GSIS activator | CendR NRP1 mod
COC(=O)c1cccc(NC(=O)c2ccc(S(=O)(=O)N(C)c3ccccc3OC)cc2)c1 | · | 90 | 4 | · | 0
N#CCCS(=O)(=O)c1ccc(N)cc1 | 34 | 99 | 2 | 0 | 12
Fc1ccc(-c2cc(C(F)(F)F)nc(-n3cc(Cl)cn3)n2)cc1 | -4 | 96 | 1 | 17 | -17
O=C(NCC1OCCc2ccccc21)c1ccc(NC(=O)c2ccc(Cl)cc2Cl)cc1 (centres undefined) | -3 | 94 | 4 | 267* | -9
NC(=O)/C=C/C(=O)Nc1ccc(Cl)cc1 | -5 | 99 | -1 | -14 | 7
CCn1c(COc2c(C)cccc2C)nnc1SCC(=O)N1CCN(c2ccccc2)CC1 | 9 | 94 | 0 | · | 37*
Cc1ccc2[nH]c(=O)c(CN(CC3CCCO3)C(=O)c3cccs3)cc2c1 (centres undefined) | -14 | 95 | -1 | 156* | 2
O=[N+]([O-])c1cccc(/C=N/n2c(-c3cccnc3)n[nH]c2=S)c1 | 2 | 105 | 1 | 54* | 3
CCCN1[C@H](C(=O)N(C)C)[C@@H](CO)[C@@H]2Cn3c(ccc(C4=CCCCC4)c3=O)[C@@H]21 | · | · | · | -4 | ·
NC(=O)C1CCN(c2nc(-c3ccc4occc(=O)c4c3)cs2)CC1 | -1 | 100 | -2 | 15 | 25*
N#Cc1c(-c2cccc(Br)c2)cc(-c2cccnc2)nc1N | -3 | 113 | 0 | 90* | -37
COc1ccc(CCN(C)C(=O)c2oc3ccccc3c2C)cc1OC | -2 | 98 | 0 | 105* | 2
Cc1ccc(S(=O)(=O)N(CC(=O)Nc2ccc(C)cc2C)C(=O)N2CCN(C)CC2)cc1 | -4 | 98 | 0 | 221* | 0
OC1(C#Cc2c(-c3ccsc3)sc3ccccc23)CCCCC1 | · | · | · | 88* | ·
CCOC(=O)C1=C(c2ccccc2)OC(N)=C(C#N)C1C1CCCCC1 (centres undefined) | 27 | 101 | -1 | -19 | 5
Cc1cccc2[nH]c3c(N4CC=C(c5ccc(F)cc5)CC4)ncnc3c12 | · | 99 | 0 | 41* | -15
O=C(NCc1ccccn1)c1ccccc1OCc1ccc(Cl)cc1Cl | -10 | 95 | -2 | 49* | -2
O=C(NN1C(=O)CSC1=S)C(=O)NN1C(=O)CSC1=S | 59* | 101 | 2 | · | -12
C[C@H](CO)N1C[C@H](C)[C@H](CN(C)Cc2ccncc2)Oc2ccc(NS(=O)(=O)c3ccc(Cl)cc3)cc2CC1=O | -7 | · | · | -1 | ·
COc1ccc([N+](=O)[O-])cc1NC(=O)c1cccs1 | 5 | 101 | -1 | 2 | -5
CCCNC(=O)N1[C@H](CO)[C@H]2c3ccccc3N(C(=O)Nc3cccc(F)c3)C[C@H]21 | 4 | · | · | 3 | ·
NC(=O)C1=C[C@H](C2CCCCC2)C[C@H](OCc2ccc(CO)cc2)O1 | -2 | 99 | 3 | · | 28*
C[C@@H]1CN([C@H](C)CO)C(=O)c2cc(NC(=O)Nc3ccccc3)ccc2O[C@H]1CN(C)C(=O)Nc1ccc2c(c1)OCO2 | · | · | · | 6 | ·
CC(C)Nc1nc(-c2ccccn2)nc(-c2ccccc2)c1C#N | · | 99 | 0 | 14 | 2
CCNC(=O)C[C@H]1CC[C@H]2[C@@H](COC[C@H](O)CN2C(=O)c2cc(Cl)cc(Cl)c2)O1 | -3 | · | · | 4 | ·
COc1ccc(C2C(C(=O)Nc3ccc(F)cc3)=C(C)Nc3nc(CCCO)nn32)cc1 (centres undefined) | -4 | 99 | 1 | -1 | 20*
